Records with an inconclusive call do not appear. Entries that show only a call come without a potency. Activity calls are given as the source filed them. Calls come from the whole dose curve; as a rule, active = well fitted activation curve with a large enough effect in the repeat runs; inconclusive = weak or mixed curves; inactive = flat fitted curve, though single readings scatter.
Potency is the fitted concentration of half-maximal effect.

The assay can be described thus: A CellTox Green Cytotoxicity Assay to monitor cytotoxicity in HepG2 cells - 40 hour (AID 1224879). Note: nearly all actives have a fitted effect of over 40% in size. The note with it: CellTox Green fluorescence; series mostly up to 76.8 µM. The source says: National Center for Advancing Translational Sciences [NCATS]
NIH Chemical Genomics Center [NCGC]
U.S. Environmental Protection Agency [EPA]
National Institutes of Environmental Health Sciences [NIEHS]
National Toxicology Program [NTP]
Cell-based models are critical for drug discovery. Determining the natural cytotoxic effects resulting from test compounds is an essential research activity. A CellTox Green Cytotoxicity Assay to monitor cytotoxicity in real time of continues cell culture during 40 hours of the compound treatment was used to screen Tox21 10K library compounds in HepG2 cells. CellTox Green Cytotoxicity Assay is a nonlytic, homogeneous, biofluorescent method to measure cytotoxicity in cell culture after experimental manipulation. The assay system uses a proprietary asymmetric cyanine dye that is excluded from viable cells but preferentially stains the dead cell's DNA. […] Viable cells produce no appreciable increases in fluorescence. Therefore, the fluorescence signal produced by the binding interaction with dead cell DNA is proportional to cytotoxicity.
The mixture of HepG2 cell suspension and reagents were dispensed at 600cells/6 ul/well in 1536-well tissue culture treated black solid bottom plates using a Multidrop dispenser. After the assay plates were incubated at a 37 C/5% CO2 incubator for 5 hours, 23 nL of compounds dissolved in DMSO, positive and negative controls was transferred to the assay plate by a pintool work station. The plates were incubated at 37 C for 40 hours. The fluorescence intensity were measured at 0h, 8h, 16h, 24h, 32h and 40h time points using ViewLux plate reader during compound treatment.
Take `CC[C@@H]([C@H](C)O)n1ncn(-c2ccc(N3CCN(c4ccc(OC[C@@H]5CO[C@@](Cn6cncn6)(c6ccc(F)cc6F)C5)cc4)CC3)cc2)c1=O`: the Potency result is “inactive”.

Consider `Brc1cc(-c2ccc(Br)c(Br)c2Br)cc(Br)c1Br`, for which the Potency entry was “inactive”.

On to `C[C@@H]1C[C@H]2[C@@H]3CCC4=CC(=O)C=C[C@]4(C)[C@@]3(F)[C@@H](O)C[C@]2(C)[C@H]1C(=O)CO`, for which the Potency entry is “inactive”.

Take `CCNC(=O)N1CCN(CCCC(c2ccc(F)cc2)c2ccc(F)cc2)CC1`: the Potency is 21.3 µM (active).

`CCCOC(=O)c1ccc(N)cc1`: the Potency entry was “inactive”.

With `CC(=O)[C@H]1CC[C@H]2[C@@H]3C=CC4=CC(=O)CC[C@@]4(C)[C@@H]3CC[C@]12C`, the Potency entry was “inactive”.

Regarding `Nc1c(I)cc(I)c(C(=O)N(CCC(=O)O)c2ccccc2)c1I`, the Potency result was “inactive”.

In the case of `O=C(C(=O)c1ccccc1)c1ccccc1`, the Potency result was “inactive”.

As to `CCn1cc(C(=O)O)c(=O)c2cc(F)c(N3CCNCC3)nc21`, the Potency entry was “inactive”.

As for `CCOC(=O)C(C)Oc1ccc(Oc2nc3ccc(Cl)cc3o2)cc1` (stereo not given), the Potency result is “inactive”.

As for `C/C(=N/NC(=O)c1ccncc1)C(=O)O`, the Potency entry is “inactive”.

Take `O=C(NCCCN1CCOCC1)c1ccc(Cl)cc1`: the Potency entry was “inactive”.

Take `CCN(CC)CCNC(=O)c1ccc(NC(C)=O)cc1`: the Potency entry is “inactive”.

As for `OC(CCCN1CCCCC1)(c1ccccc1)c1ccccc1`, the Potency result is “inactive”.

Take `C1COCO1`: the Potency result was “inactive”.

Regarding `CCCCCCCCSCCO`, the Potency is 43.6 µM (active).

Take `O=C(O)c1snc(Cl)c1Cl`: the Potency result was “inactive”.

Regarding `Cc1cc(C(=C2C=CC(=Nc3ccc(S(=O)(=O)O)cc3S(=O)(=O)O)C=C2)c2ccc(Nc3ccc(S(=O)(=O)O)cc3)cc2)ccc1N`, the Potency result is “inactive”.

On to `CCCC1C(CC)=CC(CC)=CN1c1ccccc1` (stereo not given), for which the Potency entry was “inactive”.

On to `CC(=O)[C@H]1CC[C@H]2[C@@H]3C[C@H](C)C4=CC(=O)CC[C@]4(C)[C@H]3[C@@H](O)C[C@]12C`, for which the Potency entry is “inactive”.

Consider `COC(=O)[C@@H]1CC2=CC(=O)CC[C@]2(C)[C@@]23O[C@@H]2C[C@@]2(C)[C@@H](CC[C@@]24CCC(=O)O4)[C@H]13`, for which the Potency entry is “inactive”.

As to `CCCOC(=O)c1ccc(C(=O)OCCC)nc1`, the Potency result was “inactive”.

On to `CC1=CC(O)CC(C)(C)C1` (stereo not given), for which the Potency result is “inactive”.

For the compound `CCCCCCCCCCOS(=O)(=O)O`, the Potency result was “inactive”.

Turning to `O=C(O)c1cccnc1C(=O)O`, the Potency entry is “inactive”.

In the case of `C[N+](C)(C)CCOC(N)=O`, the Potency result was “inactive”.

For `CCCCC1C(=O)N(c2ccccc2)N(c2ccc(O)cc2)C1=O` (stereo not given), the Potency was 10.7 µM (active).

For the compound `Cc1cc(OI)c(C(C)C)cc1-c1cc(C(C)C)c(OI)cc1C`, the Potency result was “inactive”.

`CCCOCCOCCO`: the Potency entry is “inactive”.

In the case of `CCCCCCCC/C=C\CCCCCCCC(=O)OC(CO)CO`, the Potency entry is “inactive”.

`Nc1ccc(S(=O)(=O)O)cc1`: the Potency entry was “inactive”.

For `Cc1cc(O)c(C(C)C)cc1Cl`, the Potency is 34.7 µM (active).

On to `O=C(Nc1ccc([N+](=O)[O-])cc1)Nc1ccc([N+](=O)[O-])cc1`, for which the Potency is 23.9 µM (active).

For `CC(C)C(OC(=O)c1ccccc1)C(C)(C)COC(=O)c1ccccc1` (stereo not given), the Potency entry was “inactive”.

Regarding `O=C(O)c1ccccc1NCCc1ccccc1`, the Potency result was “inactive”.

Take `CCCCC(=O)O[C@]1(C(=O)CO)CC[C@H]2[C@@H]3CCC4=CC(=O)CC[C@]4(C)[C@H]3[C@@H](O)C[C@@]21C`: the Potency entry was “inactive”.

On to `O=C1OCCN1/N=C/c1ccc([N+](=O)[O-])o1`, for which the Potency result was “inactive”.

For the compound `CCOC(=O)OCC`, the Potency entry was “inactive”.

In the case of `NC(=O)Nc1ccc(Cl)c(Cl)c1`, the Potency entry is “inactive”.

Take `C=C(C)C(=O)OCCOC(=O)CC(C)=O`: the Potency entry was “inactive”.
